Source: PubChem
Most compounds without a hit are left out; they make up all but 11% or so of the library.
USP28 inh: inhibitors of human USP28 deubiquitinase. Ubiquitin carboxyl-terminal hydrolase 28 (Homo sapiens), Q96RU2. purified USP28, Ub-rhodamine cleavage fluorescence, 30 min. inhibition, % at 25 µM. actives 3% (n = 47,000)
Target sequence (Q96RU2 whole entry, looked up): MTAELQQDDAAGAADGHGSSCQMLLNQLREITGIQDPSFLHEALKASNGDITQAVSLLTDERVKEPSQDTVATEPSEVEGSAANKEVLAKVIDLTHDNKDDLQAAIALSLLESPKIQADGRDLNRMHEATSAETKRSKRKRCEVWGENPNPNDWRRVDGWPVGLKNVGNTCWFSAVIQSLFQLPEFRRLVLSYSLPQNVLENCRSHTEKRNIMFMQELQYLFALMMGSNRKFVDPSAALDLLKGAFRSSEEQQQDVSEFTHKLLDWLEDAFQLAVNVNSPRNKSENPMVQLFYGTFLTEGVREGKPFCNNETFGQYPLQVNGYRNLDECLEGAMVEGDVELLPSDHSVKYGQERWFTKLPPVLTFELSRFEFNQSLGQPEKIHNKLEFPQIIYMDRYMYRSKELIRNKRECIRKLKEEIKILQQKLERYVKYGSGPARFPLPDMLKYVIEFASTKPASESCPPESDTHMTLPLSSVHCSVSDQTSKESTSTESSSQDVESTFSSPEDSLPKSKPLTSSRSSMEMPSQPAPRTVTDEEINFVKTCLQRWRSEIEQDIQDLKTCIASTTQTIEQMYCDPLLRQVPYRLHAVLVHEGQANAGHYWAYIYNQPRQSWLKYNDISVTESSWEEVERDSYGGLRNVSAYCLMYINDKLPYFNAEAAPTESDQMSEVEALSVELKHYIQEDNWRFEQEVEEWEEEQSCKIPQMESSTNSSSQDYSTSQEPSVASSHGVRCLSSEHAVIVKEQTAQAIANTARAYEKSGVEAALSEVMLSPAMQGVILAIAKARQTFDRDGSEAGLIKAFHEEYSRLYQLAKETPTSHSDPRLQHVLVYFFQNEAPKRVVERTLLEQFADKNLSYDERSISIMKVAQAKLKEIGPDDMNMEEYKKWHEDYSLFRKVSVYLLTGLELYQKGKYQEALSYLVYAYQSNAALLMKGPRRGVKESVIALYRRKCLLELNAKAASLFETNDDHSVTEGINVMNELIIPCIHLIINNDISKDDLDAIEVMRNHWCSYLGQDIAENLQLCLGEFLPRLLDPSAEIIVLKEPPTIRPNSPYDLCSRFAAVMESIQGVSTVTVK
USP30 inh: inhibitors of human USP30 deubiquitinase; Ubiquitin carboxyl-terminal hydrolase 30 (Homo sapiens), Q70CQ3; purified USP30, Ub-rhodamine cleavage fluorescence; inhibition, % at 25 µM; actives 5.3% (n = 47,000)
USP17 inh: inhibitors of human USP17 deubiquitinase. Ubiquitin carboxyl-terminal hydrolase 17-like protein 5 (Homo sapiens), A8MUK1. actives 6.5% (n = 47,000). purified USP17, Ub-rhodamine cleavage fluorescence, 3 h. inhibition, % at 50 µM
* = called active by the depositor; i = inactive; nt = no result shown. No stated cut-off is given here; in the data, active means inhibition above about 30%; inactive means the rest.

SMILES	USP28 inh	USP30 inh	USP17 inh
Cc1ccc2nc(NC(=O)C3(c4ccc(Cl)cc4)CCCC3)sc2c1	-112	6	4
COc1ccc2cc1Oc1cc(ccc1OC)C(O)C13SSC4(C(=O)N1C)C(O)C1=COC=CC(OC2=O)C1N4C3=O (centres undefined)	-10	73*	-32
O=C(NCc1ccccc1)c1ccc2c(c1)NC(=O)C1CCC(=O)N21 (centres undefined)	7	12	14
Cc1cc(N2CCN(CC(=O)c3ccccc3)CC2)c2ccccc2n1	-28	-130	-51
Cc1nn(Cc2ccccc2)c2sc(C(=O)Nc3nc4ccccc4[nH]3)cc12	27	44*	67*
COc1ccc(C(N)=O)cc1S(=O)(=O)N1CC(c2ccccc2)CC1=O (centres undefined)	6	7	1
COc1ccccc1CCC(=O)N1CCN(c2cc(C)n3cnnc3n2)CC1	-22	-45	-19
Cc1ccc(CC(=O)NCCc2nc3cccnc3n2C)cc1	-221	i	-159
Cc1cccc(NC(=O)CC2C(=O)Nc3nc(-c4ccccc4)nn32)c1 (centres undefined)	14	31*	16
COC(=O)c1cc2sccc2n1CC(=O)Nc1ccc(OC)c(OC)c1OC	6	-56	-3
Cc1nn(C)c2c1[C@@H](c1ccc(F)c(Br)c1)[C@H](NC(=O)c1ccccc1)C(=O)N2	71*	-29	-11
COC(=O)c1cccc(NC(=O)c2ccc(OC)c(S(=O)(=O)N3CCCc4ccccc43)c2)c1	-3	-72	-14
O=C(CC1CCN(S(=O)(=O)c2ccc(Cl)cc2)CC1)NCc1cccc(F)c1	8	4	21
CCN1CCN(C(=O)Cn2c(=O)[nH]c3c(-c4ccccc4)c[nH]c3c2=O)CC1	7	19	14
O=C(Nc1cccc(Cl)c1Oc1ccc(S(=O)(=O)N2CCOCC2)cc1)C(F)(F)F	8	-6	1
O=C(Nc1ccccc1-c1cnn(-c2ccccc2)c1)c1ccccc1Cl	20	41*	nt
Cc1cc(C)c(NC(=O)Cc2c(C)nc3c(-c4ccccc4)c(C)nn3c2C)c(C)c1	18	35*	22
COc1cc2cc3c(c(O)c2c(O)c1-c1c(OC)cc2cc4c(c(O)c2c1O)C(=O)OC1CC(C)OC41)C(=O)OC1CC(C)OC31 (centres undefined)	7	-62	61*
Cc1ccc(NC(=O)C2CCCN(c3cnccn3)C2)cc1 (centres undefined)	-4	2	1
CC(C)CC(C(=O)N1CCN(c2ccccc2)CC1)N1Cc2ccccc2C1=O (centres undefined)	-9	10	-3
CCc1nnc(-c2cc(S(=O)(=O)Nc3ccc(F)cc3)c[nH]2)o1	-2	-6	nt
O=C(Nc1ccc2c(c1)OCCO2)N1CCC2(CC1)Nc1ccccc1-n1cccc12	19	22	14
CC(C)CN1[C@H]2CCNCC[C@@H]2Oc2ccccc2S1(=O)=O	-18	-117	-7
CCOc1cc(NC(=O)C2CC2)c(OCC)cc1NC(=O)c1cccs1	6	14	21
Cc1nn(C)c(C)c1CC(=O)Nc1nnc(C2CCCCC2)s1	41*	26	11
SMILES	USP28 inh	USP30 inh	USP17 inh
O=C(c1ccc(F)cc1F)N1CCN(Cc2nnnn2-c2ccccc2)CC1	2	8	-2
O=C(Cc1ccc2ccccc2c1)NCc1ccccc1Cn1cccn1	-2	-27	-15
N#Cc1cc(C(=O)c2ccc(Cl)cc2)c[nH]1	28	29	51*
COc1ccccc1C1CCNc2ccccc2N1 (centres undefined)	-16	-49	0
COCCNC(=O)Cn1c(=O)n(Cc2ccc(C(=O)NCc3ccc(C)cc3)cc2)c(=O)c2ccccc21	84*	90*	77*
COc1ccc(-c2nc3nc(C)c(Cc4ccccc4)c(=O)n3[nH]2)cc1	19	51*	74*
CCOc1ccc(-c2nnn(CC(=O)N3CCCCC3)n2)cc1	20	20	13
Cn1c(-c2nnc(SCC(=O)Nc3ccccc3F)o2)cc2ccccc21	41*	82*	43*
CC1CCc2c(sc3nc(CN4CCOCC4)nc(NCC(=O)Nc4ccccc4Br)c23)C1 (centres undefined)	-10	-11	4
O=C(CN1CCCCC1)N[C@@H]1CC[C@@H](Oc2ccccc2)[C@H](O)[C@H]1O	2	17	-3
CC(=O)Nc1ccc(C(=O)NCc2ccccc2F)c(N2CCCCC2)c1	37*	-18	-17
Cc1noc(C2CN(Cc3cccc(F)c3)Cc3ccnn3C2)n1 (centres undefined)	nt	nt	-15
COc1ccc(CNC(=O)Cn2c(=O)[nH]c3c(-c4ccccc4F)c[nH]c3c2=O)cc1	-47	-31	-18
CC(=O)N1CCc2cc(CNS(=O)(=O)c3ccccc3)ccc21	9	17	3
O=C(N[C@H]1[C@H](O)[C@H](O)C[C@@H]1C1CCCCC1)C1CC1	16	49*	21
COc1ccc(NC(=O)c2nc3ccccc3nc2N2CCN(C)CC2)cc1Cl	-11	-23	-14
CC(C)C(=O)Nc1nc2ccc(CCC(=O)Nc3ccc(F)cc3F)cc2s1	4	33*	12
CC(=O)c1ccc(NC(=O)c2nc3ccccc3nc2N2CCCC2)cc1	-51	-201	-87
Cc1cccc(C(=O)NCc2nc3ccccc3n2Cc2ccccc2C)c1	3	-12	59*
Cc1nn(-c2nc3ccccc3o2)c2c1C(c1cccc([N+](=O)[O-])c1)CC(=O)N2 (centres undefined)	4	28	13
CCCCC[C@H](O)/C=C/C=C/CCCCCCCC(=O)O	22	14	3
COc1ccccc1NS(=O)(=O)c1ccc2oc(SCc3cn4c(C)cc(C)nc4n3)nc2c1	9	31*	nt
O=C(NNC1=NC2(CCCC2)Cc2ccccc21)c1cccnc1	4	32*	26
COc1ccc(N2CCn3c(SCC(=O)Nc4ccccc4)nnc32)cc1	5	43*	26
COc1cc(OC)c2c(C)c(CC(=O)NCCc3c[nH]c4ccccc34)c(=O)oc2c1	-9	-1	33*
SMILES	USP28 inh	USP30 inh	USP17 inh
N#Cc1ccccc1COC(=O)c1ccc2ccccc2n1	62*	10	-11
Cc1nnc2ccc(-c3noc(Cc4cccc(F)c4)n3)cn12	10	-2	nt
CC(CCc1ccccc1)NC(=O)c1cnn2c3c(cnc12)CCCC3 (centres undefined)	-10	-6	7
O=C(Nc1cccc(S(=O)(=O)NC2=NCCC2)c1)c1cc(-c2ccccc2)nc2ccccc12	-8	-17	-5
CC1(c2ccc3ccccc3c2)NC(=O)N(Cc2nc3ccccc3s2)C1=O (centres undefined)	-1	-88	25
CN(C)c1ccc(CN2CCc3nc(-c4ccncc4)[nH]c(=O)c3C2)cc1	6	-12	7
O=C(NCc1cccc(Cl)c1)c1sc2ncccc2c1-n1cccc1	31*	-57	16
NCCNC(=O)NC1CCN(c2nc(-c3cccnc3)nc3ccccc23)CC1	10	21	-11
COc1cccc(CN2CCC3(Cc4ccccc4CNC3=O)C2)c1 (centres undefined)	-10	-4	-8
CS(=O)(=O)Nc1cccc(CNC(=O)c2nc(-c3ccccc3)n(-c3ccccc3)n2)c1	-2	10	13
